# Measured values: PMC7862700, “An all-to-all approach to the identification of sequence-specific readers for epigenetic DNA modifications on cytosine”
# Assays:
# Assay in all cases: DAPPL (digital affinity profiling via proximity ligation, sequencing); 10 mM Tris-HCl pH 7.5, 50 mM NaCl, 1 mM DTT, 4% glycerol, room temperature, 30 min; GST-TFs on glutathione beads, 16-mer random dsDNA library, 0.1% formaldehyde crosslink after washing; high values mean tight binding
# FLI1 = target: T1, FLI1 (Homo sapiens, UniProt Q01543 1-452); conditions: protein: recombinant; tags: N-terminal GST; dsDNA, one strand shown
# T1 sequence: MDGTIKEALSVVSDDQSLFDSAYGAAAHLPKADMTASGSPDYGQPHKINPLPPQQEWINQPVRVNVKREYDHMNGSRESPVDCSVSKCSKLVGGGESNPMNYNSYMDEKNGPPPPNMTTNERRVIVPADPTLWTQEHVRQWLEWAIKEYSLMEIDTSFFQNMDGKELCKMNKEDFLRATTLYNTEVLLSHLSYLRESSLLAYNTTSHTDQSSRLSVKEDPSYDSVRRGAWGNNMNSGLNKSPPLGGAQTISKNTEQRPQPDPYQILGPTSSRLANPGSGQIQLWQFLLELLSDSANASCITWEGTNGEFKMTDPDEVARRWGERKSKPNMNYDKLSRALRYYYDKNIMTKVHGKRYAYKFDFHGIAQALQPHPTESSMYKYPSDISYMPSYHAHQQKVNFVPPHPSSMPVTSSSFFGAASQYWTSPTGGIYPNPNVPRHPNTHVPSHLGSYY
# Summary of the method: (§1)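 A tag-only sample was pooled with DNA-barcoded human transcription factors that had been expressed in yeast as GST fusions and captured on glutathione beads. The pools were incubated for 30 min at room temperature with 200 nmole of a random double-stranded 16-mer DNA library in Tris/NaCl/DTT/glycerol buffer, then washed, crosslinked with 0.1% formaldehyde, proximity-ligated (BsaI/T4 ligase, 1 h, 37 °C), PCR-amplified and sequenced on an Illumina NextSeq500. Binding signal is each hexamer's read frequency for a factor divided by its frequency for the tag-only sample.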
# ELK1 = target: T2, ELK1 (Homo sapiens, UniProt P19419 1-428); conditions: protein: recombinant; tags: N-terminal GST; dsDNA, one strand shown
# T2 sequence: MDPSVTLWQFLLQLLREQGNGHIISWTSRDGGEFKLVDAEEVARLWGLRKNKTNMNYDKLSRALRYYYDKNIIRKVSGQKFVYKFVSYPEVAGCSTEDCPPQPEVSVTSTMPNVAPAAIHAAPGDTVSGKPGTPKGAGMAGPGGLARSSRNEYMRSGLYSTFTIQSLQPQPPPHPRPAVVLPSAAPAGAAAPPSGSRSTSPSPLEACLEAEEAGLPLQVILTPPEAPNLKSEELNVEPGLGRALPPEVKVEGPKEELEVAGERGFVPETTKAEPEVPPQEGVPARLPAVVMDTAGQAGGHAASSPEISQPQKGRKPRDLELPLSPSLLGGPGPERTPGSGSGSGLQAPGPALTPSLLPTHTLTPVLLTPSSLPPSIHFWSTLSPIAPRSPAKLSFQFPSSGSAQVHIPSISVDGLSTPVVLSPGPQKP
# Summary of the method: as §1
# GABPA = target: T3, GABPA (Homo sapiens, UniProt Q06546 1-454); conditions: protein: recombinant; tags: N-terminal GST; dsDNA, one strand shown
# T3 sequence: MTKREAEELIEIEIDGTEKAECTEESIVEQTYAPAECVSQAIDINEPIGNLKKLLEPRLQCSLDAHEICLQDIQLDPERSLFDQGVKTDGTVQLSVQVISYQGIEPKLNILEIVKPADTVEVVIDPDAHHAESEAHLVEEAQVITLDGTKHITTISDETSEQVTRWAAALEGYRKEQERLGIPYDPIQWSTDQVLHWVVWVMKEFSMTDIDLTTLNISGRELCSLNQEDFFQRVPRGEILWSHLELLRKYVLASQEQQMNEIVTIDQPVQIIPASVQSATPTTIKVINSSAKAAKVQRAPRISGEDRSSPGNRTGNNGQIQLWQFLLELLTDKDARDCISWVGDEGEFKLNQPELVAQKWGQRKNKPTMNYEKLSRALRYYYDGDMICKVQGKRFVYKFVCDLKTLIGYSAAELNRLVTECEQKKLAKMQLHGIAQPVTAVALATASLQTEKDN
# Summary of the method: as §1
# ERG = target: T4, ERG (Homo sapiens, UniProt P11308 1-479); conditions: protein: recombinant; tags: N-terminal GST; dsDNA, one strand shown
# T4 sequence: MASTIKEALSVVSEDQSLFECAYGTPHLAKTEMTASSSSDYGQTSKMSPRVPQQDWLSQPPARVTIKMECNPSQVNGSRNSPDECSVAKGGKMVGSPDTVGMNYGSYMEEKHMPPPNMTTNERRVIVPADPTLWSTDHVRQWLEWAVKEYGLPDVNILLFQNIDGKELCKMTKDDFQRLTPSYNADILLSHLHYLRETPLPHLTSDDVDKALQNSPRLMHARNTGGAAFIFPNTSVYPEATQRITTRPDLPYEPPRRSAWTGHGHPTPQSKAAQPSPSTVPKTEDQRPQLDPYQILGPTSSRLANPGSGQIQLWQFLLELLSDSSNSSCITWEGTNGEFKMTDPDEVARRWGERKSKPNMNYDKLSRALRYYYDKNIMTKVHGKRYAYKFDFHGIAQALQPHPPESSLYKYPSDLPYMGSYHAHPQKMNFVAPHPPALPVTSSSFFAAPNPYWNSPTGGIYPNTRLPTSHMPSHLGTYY
# Summary of the method: as §1
# ELF1 = ELF1 (Homo sapiens, UniProt P32519 1-619); conditions: protein: recombinant; tags: N-terminal GST; dsDNA, one strand shown
# Summary of the method: as §1
# EHF = target: T5, EHF (Homo sapiens, UniProt Q9NZC4 1-300); conditions: protein: recombinant; tags: N-terminal GST; dsDNA, one strand shown
# T5 sequence: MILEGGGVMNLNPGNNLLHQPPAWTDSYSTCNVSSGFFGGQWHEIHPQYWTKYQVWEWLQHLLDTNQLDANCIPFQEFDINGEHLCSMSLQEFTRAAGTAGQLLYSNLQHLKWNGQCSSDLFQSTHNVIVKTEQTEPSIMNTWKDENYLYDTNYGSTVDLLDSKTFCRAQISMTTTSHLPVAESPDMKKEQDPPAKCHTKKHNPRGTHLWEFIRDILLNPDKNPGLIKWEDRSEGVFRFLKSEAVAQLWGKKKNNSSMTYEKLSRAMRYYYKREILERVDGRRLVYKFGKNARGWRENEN
# Summary of the method: as §1
# SPI1 = SPI1 (Homo sapiens, UniProt P17947 1-270); conditions: protein: recombinant; tags: N-terminal GST; dsDNA, one strand shown
# Summary of the method: as §1
# SPIB = SPIB (Homo sapiens, UniProt Q01892 1-262); conditions: protein: recombinant; tags: N-terminal GST; dsDNA, one strand shown
# Summary of the method: as §1
# ELK3 = target: T6, ELK3 (Homo sapiens, UniProt P41970 1-407); conditions: protein: recombinant; tags: N-terminal GST; dsDNA, one strand shown
# T6 sequence: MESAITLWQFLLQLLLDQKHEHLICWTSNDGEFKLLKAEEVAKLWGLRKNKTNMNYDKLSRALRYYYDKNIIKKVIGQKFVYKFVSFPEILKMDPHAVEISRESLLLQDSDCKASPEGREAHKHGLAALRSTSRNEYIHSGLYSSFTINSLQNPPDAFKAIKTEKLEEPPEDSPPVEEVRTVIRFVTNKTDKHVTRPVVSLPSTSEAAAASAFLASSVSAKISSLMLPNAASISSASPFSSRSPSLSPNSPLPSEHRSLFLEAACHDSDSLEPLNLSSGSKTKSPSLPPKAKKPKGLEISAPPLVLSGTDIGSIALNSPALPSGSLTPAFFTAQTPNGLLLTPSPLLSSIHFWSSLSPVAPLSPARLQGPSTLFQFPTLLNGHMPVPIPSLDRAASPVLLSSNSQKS
# Summary of the method: as §1
# FEV = target: T7, FEV (Homo sapiens, UniProt Q99581 1-238); conditions: protein: recombinant; tags: N-terminal GST; dsDNA, one strand shown
# T7 sequence: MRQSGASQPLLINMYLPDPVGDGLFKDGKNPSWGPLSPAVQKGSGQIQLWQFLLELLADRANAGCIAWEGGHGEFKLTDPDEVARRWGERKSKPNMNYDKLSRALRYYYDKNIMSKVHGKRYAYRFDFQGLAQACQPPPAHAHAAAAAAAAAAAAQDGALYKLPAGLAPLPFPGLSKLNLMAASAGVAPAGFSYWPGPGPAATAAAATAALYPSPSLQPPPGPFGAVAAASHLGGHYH
# Summary of the method: as §1
# ETV5 = ETV5 (Homo sapiens, UniProt P41161 1-510); conditions: protein: recombinant; tags: N-terminal GST; dsDNA, one strand shown
# Summary of the method: as §1
# HSF1 = HSF1 (Homo sapiens, UniProt Q00613 1-529); conditions: protein: recombinant; tags: N-terminal GST; chain copies: 3; dsDNA, one strand shown
# Summary of the method: as §1
# SPIC = target: T8, SPIC (Homo sapiens, UniProt Q8N5J4 1-248); conditions: protein: recombinant; tags: N-terminal GST; dsDNA, one strand shown
# T8 sequence: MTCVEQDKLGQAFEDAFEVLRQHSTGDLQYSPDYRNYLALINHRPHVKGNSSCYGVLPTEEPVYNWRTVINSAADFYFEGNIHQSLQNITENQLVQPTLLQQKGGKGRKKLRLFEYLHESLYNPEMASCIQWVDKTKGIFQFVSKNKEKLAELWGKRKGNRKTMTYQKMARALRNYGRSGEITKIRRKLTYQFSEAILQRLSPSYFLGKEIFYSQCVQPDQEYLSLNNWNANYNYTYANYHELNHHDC
# Summary of the method: as §1
# ELF4 = ELF4 (Homo sapiens, UniProt Q99607 1-663); conditions: protein: recombinant; tags: N-terminal GST; dsDNA, one strand shown
# Summary of the method: as §1
# ELK4 = target: T9, ELK4 (Homo sapiens, UniProt P28324-2 1-405); conditions: protein: recombinant; tags: N-terminal GST; dsDNA, one strand shown
# T9 sequence: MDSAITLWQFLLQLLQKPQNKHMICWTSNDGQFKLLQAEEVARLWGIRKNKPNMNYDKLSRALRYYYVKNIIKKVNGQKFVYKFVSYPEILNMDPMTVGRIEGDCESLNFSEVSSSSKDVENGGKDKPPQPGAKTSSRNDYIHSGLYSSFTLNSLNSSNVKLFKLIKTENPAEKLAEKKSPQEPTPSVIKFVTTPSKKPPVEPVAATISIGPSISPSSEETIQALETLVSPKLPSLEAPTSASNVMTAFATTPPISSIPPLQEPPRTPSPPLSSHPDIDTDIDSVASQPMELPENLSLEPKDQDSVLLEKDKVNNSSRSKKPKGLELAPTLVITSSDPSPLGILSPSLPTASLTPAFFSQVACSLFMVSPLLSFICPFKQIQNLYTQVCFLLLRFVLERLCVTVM
# Summary of the method: as §1
# ETV2 = target: T10, ETV2 (Homo sapiens, UniProt O00321 1-342); conditions: protein: recombinant; tags: N-terminal GST; dsDNA, one strand shown
# T10 sequence: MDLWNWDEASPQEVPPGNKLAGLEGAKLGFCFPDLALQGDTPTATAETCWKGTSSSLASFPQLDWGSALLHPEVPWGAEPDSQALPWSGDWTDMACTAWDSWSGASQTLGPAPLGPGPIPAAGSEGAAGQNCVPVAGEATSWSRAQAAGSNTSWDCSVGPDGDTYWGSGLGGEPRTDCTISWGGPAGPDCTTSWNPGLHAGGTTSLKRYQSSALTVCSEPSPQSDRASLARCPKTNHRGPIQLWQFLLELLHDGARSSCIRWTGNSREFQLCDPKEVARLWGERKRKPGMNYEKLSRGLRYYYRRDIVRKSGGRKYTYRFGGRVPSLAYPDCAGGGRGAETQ
# Summary of the method: as §1
# ELF3 = target: T11, ELF3 (Homo sapiens, UniProt P78545 1-371); conditions: protein: recombinant; tags: N-terminal GST; dsDNA, one strand shown
# T11 sequence: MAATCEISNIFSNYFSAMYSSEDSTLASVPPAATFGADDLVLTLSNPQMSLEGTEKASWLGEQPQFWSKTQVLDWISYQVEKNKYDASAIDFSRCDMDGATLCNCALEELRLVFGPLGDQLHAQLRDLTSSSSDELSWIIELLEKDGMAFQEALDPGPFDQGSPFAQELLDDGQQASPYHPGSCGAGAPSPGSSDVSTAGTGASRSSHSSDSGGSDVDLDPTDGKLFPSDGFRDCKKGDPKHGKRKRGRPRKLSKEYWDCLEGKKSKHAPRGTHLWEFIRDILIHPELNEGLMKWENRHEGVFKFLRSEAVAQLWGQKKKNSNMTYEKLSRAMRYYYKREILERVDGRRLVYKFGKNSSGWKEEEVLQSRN
# Summary of the method: as §1
# CRX = CRX (Homo sapiens, UniProt O43186 1-299); conditions: protein: recombinant; tags: N-terminal GST; dsDNA, one strand shown
# Summary of the method: as §1
# ETV1 = ETV1 (Homo sapiens, UniProt P50549 1-477); conditions: protein: recombinant; tags: N-terminal GST; dsDNA, one strand shown
# Summary of the method: as §1
# Sequence of ETV1 (P50549 whole entry): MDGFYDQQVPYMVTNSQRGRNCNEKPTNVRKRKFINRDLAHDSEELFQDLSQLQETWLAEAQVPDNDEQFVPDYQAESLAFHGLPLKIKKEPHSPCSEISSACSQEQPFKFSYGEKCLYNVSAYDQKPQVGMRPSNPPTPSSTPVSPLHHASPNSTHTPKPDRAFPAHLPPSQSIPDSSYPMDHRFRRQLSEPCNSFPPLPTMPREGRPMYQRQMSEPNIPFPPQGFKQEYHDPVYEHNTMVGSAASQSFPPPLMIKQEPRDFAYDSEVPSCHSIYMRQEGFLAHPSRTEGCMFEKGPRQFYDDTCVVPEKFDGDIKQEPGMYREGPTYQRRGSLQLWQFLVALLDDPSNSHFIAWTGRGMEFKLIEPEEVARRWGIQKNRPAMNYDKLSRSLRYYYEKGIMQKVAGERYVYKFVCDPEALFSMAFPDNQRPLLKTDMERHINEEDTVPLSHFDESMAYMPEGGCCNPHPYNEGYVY
# Sequence of SPIB (Q01892 whole entry): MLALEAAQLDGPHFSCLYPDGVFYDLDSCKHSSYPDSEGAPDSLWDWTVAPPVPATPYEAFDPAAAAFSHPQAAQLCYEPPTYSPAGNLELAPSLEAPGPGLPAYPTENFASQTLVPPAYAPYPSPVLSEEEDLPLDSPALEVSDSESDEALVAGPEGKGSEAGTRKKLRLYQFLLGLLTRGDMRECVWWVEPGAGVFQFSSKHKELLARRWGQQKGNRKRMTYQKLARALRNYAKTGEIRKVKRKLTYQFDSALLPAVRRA
# Sequence of ELF1 (P32519 whole entry): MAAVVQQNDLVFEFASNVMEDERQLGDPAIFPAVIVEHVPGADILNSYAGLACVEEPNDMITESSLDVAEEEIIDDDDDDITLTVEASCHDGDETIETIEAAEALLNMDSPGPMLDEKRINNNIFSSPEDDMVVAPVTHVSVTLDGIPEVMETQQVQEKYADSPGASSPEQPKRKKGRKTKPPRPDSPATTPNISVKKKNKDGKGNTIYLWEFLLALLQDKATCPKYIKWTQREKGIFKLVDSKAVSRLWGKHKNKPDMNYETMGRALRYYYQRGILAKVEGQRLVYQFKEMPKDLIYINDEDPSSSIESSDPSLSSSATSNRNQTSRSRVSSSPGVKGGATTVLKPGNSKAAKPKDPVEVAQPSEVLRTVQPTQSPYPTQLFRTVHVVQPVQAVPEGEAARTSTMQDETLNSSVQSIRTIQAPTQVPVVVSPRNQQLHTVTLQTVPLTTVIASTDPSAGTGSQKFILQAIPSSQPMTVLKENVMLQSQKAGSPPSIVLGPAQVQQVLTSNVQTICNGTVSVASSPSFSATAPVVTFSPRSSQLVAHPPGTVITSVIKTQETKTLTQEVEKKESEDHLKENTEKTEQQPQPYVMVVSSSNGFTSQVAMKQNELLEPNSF
# Sequence of CRX (O43186 whole entry): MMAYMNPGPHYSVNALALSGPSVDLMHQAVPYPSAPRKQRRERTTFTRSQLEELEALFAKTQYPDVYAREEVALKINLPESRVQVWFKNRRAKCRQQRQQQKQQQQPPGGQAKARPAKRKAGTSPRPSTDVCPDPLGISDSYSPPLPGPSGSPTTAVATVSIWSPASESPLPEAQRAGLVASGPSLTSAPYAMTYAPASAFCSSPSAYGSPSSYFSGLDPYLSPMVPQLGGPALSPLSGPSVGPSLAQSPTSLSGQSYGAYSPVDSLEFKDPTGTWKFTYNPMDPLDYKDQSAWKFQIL
# Sequence of ELF4 (Q99607 whole entry): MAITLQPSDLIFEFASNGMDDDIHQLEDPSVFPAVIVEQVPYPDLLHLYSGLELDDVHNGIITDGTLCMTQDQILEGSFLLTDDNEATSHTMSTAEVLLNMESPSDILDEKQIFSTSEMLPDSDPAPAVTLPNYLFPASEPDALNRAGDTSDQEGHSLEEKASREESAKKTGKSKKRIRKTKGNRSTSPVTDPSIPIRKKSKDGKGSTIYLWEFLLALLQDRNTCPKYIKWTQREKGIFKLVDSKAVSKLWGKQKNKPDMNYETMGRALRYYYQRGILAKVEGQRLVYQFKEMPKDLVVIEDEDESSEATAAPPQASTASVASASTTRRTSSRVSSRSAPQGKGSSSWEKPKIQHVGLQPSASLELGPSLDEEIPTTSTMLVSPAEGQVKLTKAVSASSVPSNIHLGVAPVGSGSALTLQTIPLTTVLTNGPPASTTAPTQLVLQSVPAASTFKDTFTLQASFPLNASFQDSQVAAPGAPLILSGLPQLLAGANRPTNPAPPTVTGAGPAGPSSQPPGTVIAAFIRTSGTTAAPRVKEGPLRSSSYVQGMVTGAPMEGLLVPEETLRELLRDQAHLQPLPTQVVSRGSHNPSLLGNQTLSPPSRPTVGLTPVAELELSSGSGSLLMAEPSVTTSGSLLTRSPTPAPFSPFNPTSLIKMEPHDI
# Sequence of ETV5 (P41161 whole entry): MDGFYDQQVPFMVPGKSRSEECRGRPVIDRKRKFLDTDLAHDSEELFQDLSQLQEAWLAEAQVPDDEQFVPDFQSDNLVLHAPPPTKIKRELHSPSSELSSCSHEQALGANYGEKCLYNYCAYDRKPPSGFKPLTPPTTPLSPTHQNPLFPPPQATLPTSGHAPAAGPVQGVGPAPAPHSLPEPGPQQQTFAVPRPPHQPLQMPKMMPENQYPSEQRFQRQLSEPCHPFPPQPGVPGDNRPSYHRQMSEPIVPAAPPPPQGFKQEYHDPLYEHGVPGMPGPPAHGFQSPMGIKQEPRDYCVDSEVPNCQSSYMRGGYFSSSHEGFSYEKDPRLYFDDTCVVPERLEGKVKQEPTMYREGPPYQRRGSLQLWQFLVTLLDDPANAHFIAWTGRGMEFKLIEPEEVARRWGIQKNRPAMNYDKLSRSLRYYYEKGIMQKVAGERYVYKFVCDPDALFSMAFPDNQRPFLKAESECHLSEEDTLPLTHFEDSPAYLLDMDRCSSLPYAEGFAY
# Sequence of HSF1 (Q00613 whole entry): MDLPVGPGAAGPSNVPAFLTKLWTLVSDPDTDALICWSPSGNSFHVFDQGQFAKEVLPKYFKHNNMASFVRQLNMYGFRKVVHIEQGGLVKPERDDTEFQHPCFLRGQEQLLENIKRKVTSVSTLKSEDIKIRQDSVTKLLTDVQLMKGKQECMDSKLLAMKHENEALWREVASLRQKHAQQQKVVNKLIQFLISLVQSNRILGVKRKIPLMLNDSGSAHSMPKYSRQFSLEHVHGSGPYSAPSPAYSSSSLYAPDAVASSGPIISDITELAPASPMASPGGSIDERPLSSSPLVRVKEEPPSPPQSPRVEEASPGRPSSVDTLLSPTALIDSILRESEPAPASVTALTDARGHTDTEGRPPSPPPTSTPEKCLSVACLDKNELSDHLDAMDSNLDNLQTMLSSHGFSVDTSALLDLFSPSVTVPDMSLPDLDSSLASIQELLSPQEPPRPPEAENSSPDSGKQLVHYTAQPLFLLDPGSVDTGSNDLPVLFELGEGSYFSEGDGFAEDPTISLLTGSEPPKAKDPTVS
sequence,measurement,setting,value
CTGTTA,binding signal,FLI1,"1.22 fold enrichment (6-mer frequency, TF over GST control)"
same,binding signal,ELK1,"1.24 fold enrichment (6-mer frequency, TF over GST control)"
same,binding signal,GABPA,"1.32 fold enrichment (6-mer frequency, TF over GST control)"
same,binding signal,ERG,"1.28 fold enrichment (6-mer frequency, TF over GST control)"
same,binding signal,ELF1,"1.24 fold enrichment (6-mer frequency, TF over GST control)"
same,binding signal,EHF,"1.26 fold enrichment (6-mer frequency, TF over GST control)"
same,binding signal,SPI1,"1.27 fold enrichment (6-mer frequency, TF over GST control)"
same,binding signal,SPIB,"1.27 fold enrichment (6-mer frequency, TF over GST control)"
same,binding signal,ELK3,"1.32 fold enrichment (6-mer frequency, TF over GST control)"
same,binding signal,FEV,"1.25 fold enrichment (6-mer frequency, TF over GST control)"
same,binding signal,ETV5,"1.2 fold enrichment (6-mer frequency, TF over GST control)"
same,binding signal,HSF1,"1.16 fold enrichment (6-mer frequency, TF over GST control)"
same,binding signal,SPIC,"1.28 fold enrichment (6-mer frequency, TF over GST control)"
same,binding signal,ELF4,"1.37 fold enrichment (6-mer frequency, TF over GST control)"
same,binding signal,ELK4,"1.4 fold enrichment (6-mer frequency, TF over GST control)"
same,binding signal,ETV2,"1.35 fold enrichment (6-mer frequency, TF over GST control)"
same,binding signal,ELF3,"1.32 fold enrichment (6-mer frequency, TF over GST control)"
same,binding signal,CRX,"1.16 fold enrichment (6-mer frequency, TF over GST control)"
same,binding signal,ETV1,"1.23 fold enrichment (6-mer frequency, TF over GST control)"
